Measurements reported in PubChem BioAssay AID651994 (Sanford-Burnham Center for Chemical Genomics, 2013).
The campaign covered roughly 2,500 compounds. About 790 (32%) were called active. The list is a sample of the results. Values without a mark were called inactive.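 The calls were made as follows: active = mean cytotoxicity at 5 µM above about 25% (limit read from the data); inactive = the rest.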

Experiment: cytotoxicity in Sufu-KO-LIGHT cells, confirmation, cytotoxicity control for Gli-SUFU antagonist project, cell-based, ATP luminescence, single concentration (AID 651994);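 also: cells exposed to compound overnight for roughly 16 to 18 hours; plate controls were DMSO wells with cells for no effect and medium without cells for full effect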
Settings: at 5 µM, hits give high values
Molecule `Cc1ccc(S(=O)(=O)NC(C)C(=O)Nc2ccccc2C(=O)N2CCCC2)cc1` (stereo unspecified) has a cytotoxicity of 12.8%.
In the case of `CCN(CC)CCNC(=O)c1ccc(NC(=O)c2cc(-c3ccncc3)nc3ccccc23)cc1`, the cytotoxicity is reported as 16.3%.
With `COc1ccc(C(=O)NC2CCCc3c2cnn3-c2cccc(C)c2C)c(OC)n1` (stereo unspecified) the cytotoxicity was 26.7% (active).
`CC(C)Oc1ccc(CN2CCC(n3nccc3NC(=O)c3cccnc3)CC2)cc1` showed a cytotoxicity of 4.98%.
For `CSc1ncccc1C(=O)Nc1nc2ccc(F)cc2s1`, the cytotoxicity was 28.1% (active).
In the case of `CCCC1=Nc2cc(C(=O)NCc3ccco3)ccc2Sc2ccccc21`, the cytotoxicity is reported as 53.8% (active).
Work on `CC(=O)OCCC(C)C` yielded a cytotoxicity of -7.84%.
For `Cc1ccsc1C(=O)OCC(=O)c1cc(C)n(CC2CCCO2)c1C` (stereo unspecified), the cytotoxicity was 26.6% (active).
With `Cc1ccccc1C(=O)NC(=S)Nc1ccc(N2CCN(C(=O)c3ccccc3)CC2)cc1` the cytotoxicity was 32.2% (active).
With `Cc1ccc(C(=O)C[n+]2cc(-c3ccccc3)n3c2CCCCC3)cc1` the cytotoxicity was 38.4% (active).
Work on `Cc1ccc(O)c(NC(=O)COc2cc(C)ccc2C)c1` yielded a cytotoxicity of -3.46%.
In the case of `C/C(=N\NC(=O)Cc1ccc(Cl)cc1)c1ccccn1`, the cytotoxicity is reported as 38.9% (active).
`CCN(CC)S(=O)(=O)c1ccc(Cl)c(C(=O)NC(C)C(c2cccs2)N2CCCC2)c1` (stereo unspecified) gave a cytotoxicity of 13.4%.
In the case of `c1c2c(cc3sc(N4CCCCC4)nc13)OCCO2`, the cytotoxicity is reported as 51.8% (active).
`CC(=O)Nc1cccc(OCC(=O)/C=C2\N(C)c3ccccc3C2(C)C)c1` gave a cytotoxicity of 23.9%.
`Cc1ccc(-c2nc3c(cnn3-c3ccccc3)c(=O)o2)cc1` showed a cytotoxicity of 8.43%.
In the case of `O=C(O)CCCn1cc(NC(=O)COc2cccc(Cl)c2)cn1`, the cytotoxicity is reported as 11.7%.
In the case of `Cc1ccc(NC(=S)Nc2ccc(F)cc2)cc1`, the cytotoxicity is reported as 25.1% (active).
Work on `C/C(=N\Nc1ccc(Cl)nn1)c1ccccc1O` yielded a cytotoxicity of 23.9%.
For `N#Cc1ccc(C(=O)Nc2nc(-c3cccs3)c(C(=O)C(F)(F)F)s2)cc1`, the cytotoxicity was 32.7% (active).
With `CCCc1nc(N)nc2c1C(=O)CC(C)(C)C2` the cytotoxicity was 5.9%.
`O=C(NCCOCc1ccc(Cl)cc1)c1ncn[nH]1` showed a cytotoxicity of 18.8%.
Molecule `CC1CC2=C(CC1/C=N/NC(N)=S)C(C)(C)CCC2` (stereo unspecified) has a cytotoxicity of 11.9%.
For `Cn1c(=O)c2c(nc(NCCc3ccccc3)n2Cc2ccccc2)n(C)c1=O`, the cytotoxicity was 34.7% (active).
`COc1ccc2nc(SCC(=O)Nc3c(C)cc(C)cc3C)[nH]c2c1` showed a cytotoxicity of 11.7%.
`Cc1ccc(S(=O)(=O)N2C[C@@H]3CCCC[C@@H]3[C@@H](C)[C@H]2c2cn(Cc3ccccc3)c3ccc(F)cc23)cc1` showed a cytotoxicity of 7.61%.
With `CN1C(CC(=O)Nc2ccc(Br)cc2)c2ccccc2CC1(C)C` (stereo unspecified) the cytotoxicity was 15.7%.
Work on `Cc1cc2[nH]ncc2cc1NC(=S)NC(=O)c1ccccc1` yielded a cytotoxicity of 2.37%.
In the case of `O=C(Nc1nc2ccc([N+](=O)[O-])cc2s1)c1ccc(S(=O)(=O)N2CCCc3ccccc32)cc1`, the cytotoxicity is reported as 23.2%.
In the case of `CC[n+]1c(C)n(-c2ccccc2)c2ccc(NC(C)=O)cc21`, the cytotoxicity is reported as 29% (active).
`CN(C)C(CNC(=O)Cc1ccc([N+](=O)[O-])cc1)c1ccccc1` (stereo unspecified) gave a cytotoxicity of 15.4%.
For `Cc1ccc(NC(=O)CN(C)CC(=O)Nc2cccc(F)c2)cc1[N+](=O)[O-]`, the cytotoxicity was 29% (active).
For `CC1(C)Cc2ccccc2/C(=C/C(=O)c2ccccc2)N1`, the cytotoxicity was 4.12%.
For `O=C(O)c1ccc(N/N=C/c2ccc3ncccc3c2)cc1`, the cytotoxicity was 22.3%.
In the case of `COC(=O)Cc1[nH]n(-c2nc3ccccc3s2)c(=O)c1C(C)=Nc1ccc(OC)cc1`, the cytotoxicity is reported as 15.6%.
In the case of `CCc1c(C)[nH]c(=S)c(C#N)c1C`, the cytotoxicity is reported as 9%.
For `O=C1C=C(c2ccnc3cc(Cl)ccc23)C[C@@H](c2ccc3c(c2)OCO3)C1`, the cytotoxicity was 30.6% (active).
For `COc1ccccc1CNC(=O)C1CCN(c2nc3ccccc3o2)CC1`, the cytotoxicity was 17.9%.
Molecule `CC(C)C(=O)Nc1nnc(SCC(=O)N2C(C)CCCC2C)s1` (stereo unspecified) has a cytotoxicity of 1.96%.
`C=CCNC(=S)/N=c1/ccccn1Cc1ccccc1` gave a cytotoxicity of 22.1%.
In the case of `CCc1ccc(C2C(C#N)=C(N)N(N3CCOCC3)C3=C2C(=O)CC(C)(C)C3)s1` (stereo unspecified), the cytotoxicity is reported as 25.2% (active).
Work on `COc1ccc(NC(=O)[C@H](NC(=O)[C@@H]2Cc3ccccc3CN2)c2ccccc2)cc1` yielded a cytotoxicity of 6.92%.
Molecule `COc1ccc(C(=O)NCc2nnc(SCCOc3ccccc3)n2C)cc1` has a cytotoxicity of 10.2%.
In the case of `O=C(Nc1cc2c3c(c1)C1CCCC1CN3CC1CCCC21)c1ccc([N+](=O)[O-])cc1` (stereo unspecified), the cytotoxicity is reported as 29.3% (active).
For `CNc1ccc(SC#N)cc1`, the cytotoxicity was 3.32%.
For `CN(C)CCN(C(=O)C1CCCCC1)c1nc2cc3c(cc2s1)OCO3`, the cytotoxicity was 20.3%.
In the case of `COc1ccccc1C1C2=C(COC2=O)Nc2cc3c(cc21)OCO3` (stereo unspecified), the cytotoxicity is reported as 50.9% (active).
For `Cc1ccc(Nc2nc(N3CCOCC3)nc(N3CCOCC3)n2)cc1Cl`, the cytotoxicity was 40.8% (active).
Work on `CCOc1ccc(-n2c(O)c(/C=N/c3ccnn3Cc3ccncc3)c3ccccc3c2=O)cc1` yielded a cytotoxicity of 23.8%.
For `NC(N)=Nc1nc(-c2ccccc2)c2cc(Cl)ccc2n1`, the cytotoxicity was 27.1% (active).
For `C=CCOc1nc2c(c(=O)n(C)c(=O)n2C)n1Cc1ccc(Cl)cc1Cl`, the cytotoxicity was 26.7% (active).
For `CC1(C)CC2CC(C)(CN2c2ncnc3ccc(Br)cc23)C1` (stereo unspecified), the cytotoxicity was 38.5% (active).
`COc1ccc(Cn2c(-c3ccc(Cl)cc3)c[n+]3ccccc23)cc1` gave a cytotoxicity of 15.3%.
With `Cc1cc(C)c(SCCc2ccncc2)c(C)c1` the cytotoxicity was 29.5% (active).
With `Cc1cc(C(=O)CSc2nc(N)cc(=O)[nH]2)c(C)n1-c1cccc(F)c1` the cytotoxicity was 34.2% (active).
Molecule `CCOC(=O)c1cnc(-n2nc(C)cc2C)nc1NNc1cc(C)nc(-c2ccccc2)n1` has a cytotoxicity of 24%.
For `O=c1c2ccccc2nc2n1C(CSCc1cccc(C(F)(F)F)c1)CS2` (stereo unspecified), the cytotoxicity was 34.2% (active).
With `Cc1ccc(S(=O)(=O)N(Cc2cc3ccccc3[nH]c2=O)CC2CCCO2)cc1` (stereo unspecified) the cytotoxicity was 5.2%.
In the case of `COc1ccc(OC)c(Cc2cnc3nc(N)nc(N)c3c2C)c1`, the cytotoxicity is reported as 15.7%.
Molecule `CC1(C)CC(=O)c2c(n(S(=O)(=O)c3ccccc3)c3ccc(NS(=O)(=O)c4ccccc4)cc23)C1` has a cytotoxicity of 23.1%.
`COc1ccc(/C=N/N=C2/C(=O)Nc3ccccc32)cc1O` gave a cytotoxicity of -0.38%.
Work on `COCCn1c(CN2CCC(Cc3ccccc3)CC2)nc2c1c(=O)n(C)c(=O)n2C` yielded a cytotoxicity of 19.8%.
`CC(C)(CNC(=O)c1ccc(Cl)c(S(=O)(=O)N2CCc3ccccc3C2)c1)N1CCOCC1` showed a cytotoxicity of 17.5%.
`O=C(C[C@H]1C/C=C\C[C@@H](NC(=O)OCC2c3ccccc3-c3ccccc32)C(=O)O[C@@H](c2ccccc2)CNC1=O)N[C@H](CO)Cc1ccccc1` gave a cytotoxicity of 18.6%.
Molecule `CCC1CCCCN1CCCNC(=O)Cn1nc(-c2ccccc2)ccc1=O` (stereo unspecified) has a cytotoxicity of 20.3%.
With `CC(=O)Nc1ccc(NC(=O)c2ccc3c(c2)C(=O)N(c2ccccc2C)C3=O)cc1` the cytotoxicity was 24.5%.
Work on `O=C(Cn1cc(C(=O)C2CC2)c2ccccc21)Nc1ccccc1Cl` yielded a cytotoxicity of 16.3%.
With `CC(C)OCC(O)CN1CCN(C(c2ccccc2)c2ccccc2)CC1` (stereo unspecified) the cytotoxicity was 16.3%.
For `CCc1c(C)nc2cc(C)[nH]n2c1=O`, the cytotoxicity was 10.3%.
In the case of `C=CCn1c(SCC(=O)CC(=O)OCC)nc2cc(C(=O)N3CCC(C(N)=O)CC3)ccc2c1=O`, the cytotoxicity is reported as 3.69%.
With `Cc1ccc(-c2nc(CSCC(=O)NC3CCN(Cc4ccccc4)CC3)c(C)o2)cc1` the cytotoxicity was 12%.
Work on `O=C(NC1CCN(C(=S)Nc2ccc(Cl)cc2)CC1)C1CCCCC1` yielded a cytotoxicity of 2.7%.
With `O=[N+]([O-])c1ccc(N2CCN(CC(O)COc3ccccc3)CC2)cc1` (stereo unspecified) the cytotoxicity was 30.6% (active).
In the case of `C=CCOC(=O)C1=C[C@@H](c2ccc3c(c2)OCO3)C[C@@H](OCCCCO)O1`, the cytotoxicity is reported as 2.89%.
`CCN(CC(=O)Nc1cc(Cl)ccc1C)C(=O)CSCc1ccc(C)cc1` showed a cytotoxicity of 6.16%.
For `Cc1cccc(NS(=O)(=O)c2ccc(-c3cnc(C4CC4)o3)cc2)c1`, the cytotoxicity was 54.4% (active).
For `COC(=O)c1ccccc1NC(=O)C1(S(=O)(=O)c2ccc(Cl)cc2)CC1`, the cytotoxicity was -1.28%.
For `CCCCNc1nc2c(c(=O)n(C)c(=O)n2C)n1Cc1cccc(OC)c1`, the cytotoxicity was 44.5% (active).
With `CC(=O)/C(=N\Nc1ccc(Cl)cc1Cl)Sc1cccc2cccnc12` the cytotoxicity was 25.7% (active).
For `O=C1/C(=C\c2cccnc2)CN(Cc2ccccc2)C/C1=C\c1cccnc1`, the cytotoxicity was 10.1%.
In the case of `CCCOc1ccccc1C1CC(=O)Nc2cc3c(cc21)OCO3` (stereo unspecified), the cytotoxicity is reported as 48.1% (active).
Molecule `COc1ccc(NS(=O)(=O)c2ccc(N3CCN(CCO)CC3)c([N+](=O)[O-])c2)cc1` has a cytotoxicity of 16.4%.
In the case of `CC(=O)c1c(C)[nH]c(C(=O)OCC(=O)Nc2sc3c(c2C#N)CCCC3)c1C`, the cytotoxicity is reported as 17.2%.
Work on `Brc1c(CSc2nncc3ccccc23)nc2ccccn12` yielded a cytotoxicity of -3.37%.
In the case of `O=C(CN1C(=O)c2ccccc2S1(=O)=O)N1CCc2ccccc21`, the cytotoxicity is reported as 36.9% (active).
For `Cc1c(Cl)c([N+](=O)[O-])nn1Cc1ccc(C(=O)N/N=C\c2cc(Cl)ccc2O)o1`, the cytotoxicity was 29% (active).
With `N#CC(C#N)=CN=c1ccn(Cc2ccc(Cl)cc2Cl)cc1` the cytotoxicity was 29.5% (active).
With `CN(C)c1cc[n+](Cc2ccccc2)cc1` the cytotoxicity was 33.3% (active).
Molecule `CC(C)c1ccc(OCC(O)CN2CCN(c3ccccn3)CC2)cc1` (stereo unspecified) has a cytotoxicity of 9.73%.
Molecule `COc1ccccc1CCNC(=O)C(=O)NCCC1CCCCN1S(=O)(=O)c1cccs1` (stereo unspecified) has a cytotoxicity of 20.7%.
In the case of `COc1ccc2c(C)cc3nnnn3c2c1`, the cytotoxicity is reported as 27% (active).
`COC(=O)c1ccc(CSc2nnc(N)s2)o1` showed a cytotoxicity of 21.4%.
With `COc1cccc2cc(C(N)=O)/c(=N\NC(=O)c3ccccc3)oc12` the cytotoxicity was 19.1%.
`COc1cc(C(=O)OC(C)C(=O)NCC2CCCCC2)cc(NC(=O)c2ccco2)c1OC` (stereo unspecified) showed a cytotoxicity of -2.91%.
For `COc1cc(C(=O)OC2CCOC2=O)c([N+](=O)[O-])cc1OC` (stereo unspecified), the cytotoxicity was 3.16%.
`CCOC(=O)c1ccc(NC(=O)Cn2cnc3cc(C)c(C)cc32)cc1` showed a cytotoxicity of 24.9%.
For `O=C(CN1CCN(S(=O)(=O)c2cc(Cl)ccc2Cl)CC1)c1ccc(O)c(O)c1`, the cytotoxicity was 14.6%.
Work on `COc1ccccc1N1CCN(Cc2cc(OC)c3c(c2)OCO3)CC1` yielded a cytotoxicity of 22.5%.
For `COc1cccc(-n2cc(C(=O)O)c3ccccc3c2=O)c1`, the cytotoxicity was 25.1% (active).
Molecule `Cc1onc(-c2ccccc2)c1C(=O)Nc1ccccc1C#N` has a cytotoxicity of 7.65%.
With `Cc1nonc1C1CCCN1C(=O)c1cc(COc2cccc(C(F)(F)F)c2)on1` (stereo unspecified) the cytotoxicity was 29.3% (active).
Work on `O=C1/C(=C/c2ccc(F)cc2)SC(=S)N1NS(=O)(=O)c1ccccc1` yielded a cytotoxicity of 16.4%.
For `Nc1ccc(C(=O)N2CCN(S(=O)(=O)c3ccc(Cl)cc3)CC2)cc1[N+](=O)[O-]`, the cytotoxicity was 14.4%.
For `CC(C)Oc1ccc(/C=N/NC(=O)c2nnn(-c3nonc3N)c2CN(C)C2CCCCC2)cc1`, the cytotoxicity was 9.64%.
`Cc1cccc2nc(CSc3nc4[nH]ncc4c(=O)n3-c3cccc(Cl)c3)cc(=O)n12` gave a cytotoxicity of 20.1%.
`COc1ccc(NS(=O)(=O)c2ccc(NC(C)=O)cc2)cc1OC` showed a cytotoxicity of 14%.
In the case of `Cc1cc([N+](=O)[O-])c(-c2ccc(/C=N/n3cnnc3)o2)cc1Cl`, the cytotoxicity is reported as 3.83%.
Work on `CCNC(=S)N(CCN(CC)CC)Cc1cc2cc3c(cc2[nH]c1=O)OCO3` yielded a cytotoxicity of 6.68%.
`Cc1nn(C)c(Cl)c1CN1CCC(n2nccc2NC(=O)C2CCCC2)CC1` showed a cytotoxicity of 16.4%.
`CNc1nnc(-c2ccco2)s1` showed a cytotoxicity of -0.36%.
For `CC(C)(C)c1ccc(Oc2ccc(N)cc2)cc1`, the cytotoxicity was 18.4%.
